# Only a selection was taken, and hits are over-represented in it overall.
# DT40 TDP1 CPT – DT40-hTDP1 cell growth loss with CPT | chicken DT40 Tdp1-/-;hTDP1 cells + 20 nM CPT, ATP luminescence, 48 h | Potency, µM (series often up to 46.2 µM), for the others: at the top dose activity change, negative = growth inhibition, usual class: inhibitors | 12% of 420,000 active | AID 686979; note: potency is the fitted concentration of half-maximal effect; nearly all actives have a fitted effect of over 55% in size
#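 Cell growth measured by CellTiter-Glo luminescence after a minimum 48 h, 37 C compound exposure with 20 nM CPT in Tdp1-knockout DT40 cells stably expressing hTDP1, seeded 400/well; qHTS titration format.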
# HT1080 IDH1KD tx – toxicity to HT-1080 IDH1 knockdown cells (counter line). AID 686971. Potency, µM (doses to about 46.1 µM), for inactives: at the highest dose activity, negative = toxicity, hits mostly cytotoxic. 2% of 360,000 active. HT-1080 IDH1 knockdown viability, ATP luminescence, 48 h;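 note: potency is the fitted concentration of half-maximal effect; 0% = DMSO wells and -100% = cell-free medium wells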
#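 IDH1KD HT-1080 cells, 750/well, RPMI + 5% FBS; compound pinned after 2 h settling; 48 h, 37 °C; CellTiter-Glo luminescence; % activity normalised to DMSO and no-cell wells; curves fitted, classed by r2 and efficacy.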
# HT1080-NT tox – kills 2HG-producing HT-1080-NT fibrosarcoma cells; HT-1080-NT fibrosarcoma viability, CellTiter-Glo ATP luminescence, 48 h; 1.6% of 360,000 active; Potency, µM (top dose mostly 46.1 µM), inactives show top-dose activity, negative = less viability, most hits filed as cytotoxic; AID 686970;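 note: NT is the 2HG producing partner of a matched IDH1 knockdown line; potency is the fitted concentration of half-maximal effect; 0% = DMSO-treated cells and -100% = media-only wells without cells; nearly all actives have a fitted effect of over 55% in size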
#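 Compounds were tested in concentration-response format on HT-1080-NT cells for 48 hours at 37 degrees C. Cell viability came from CellTiter-Glo luminescence; curves were classified by r2, response magnitude and activity.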
# TDP1 cell noCPT – qHTS for Inhibitors of human tyrosyl-DNA phosphodiesterase 1 (TDP1): qHTS in cells in absence of CPT | DT40 Tdp1-/- hTDP1 cells, no CPT, ATP luminescence, 48 h | Potency, µM (series often up to 46.2 µM), for the others: at the top dose activity change, negative = growth inhibition, actives largely listed as inhibitors | 15% of 420,000 active | AID 686978, 2013; note: potency is the fitted concentration of half-maximal effect; nearly all actives have a fitted effect of over 55% in size
#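 A cellular qHTS used chicken DT40 cells lacking endogenous Tdp1 but carrying stably transfected human TDP1. Compounds were applied without camptothecin, and cell growth kinetics were judged by ATP-dependent luminescence after ≥48 hr.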
# IL1B secr inh – blocks inflammasome-driven IL-1 beta release. activity change, % at 57.5 µM. THP-1 LPS/ATP IL-1B secretion, AlphaLISA, 16 h; active compounds read low. 4.7% of 360,000 active. AID 743279; in the data active = activity change below about -50%; inconclusive = mostly about -30% to -49%
#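 Secreted IL-1B measured by AlphaLISA bead assay after 16 h compound exposure of THP-1 cells; compounds (final up to 57.5 uM) added 1 h before LPS (250 ng/mL) and ATP (1.25 mM) stimulation; lower signal means less secretion.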
# 12-LOX inh – blocks human arachidonate 12S-lipoxygenase; 1.1% of 580,000 active; purified 12hLO, xylenol orange hydroperoxide absorbance; P18054; Potency, µM (doses to about 108 µM), for the others: top-dose activity change, negative = inhibition, most hits filed as inhibitors; AID 1671190; note: potency is the fitted concentration of half-maximal effect
# Target sequence (P18054 whole entry, looked up): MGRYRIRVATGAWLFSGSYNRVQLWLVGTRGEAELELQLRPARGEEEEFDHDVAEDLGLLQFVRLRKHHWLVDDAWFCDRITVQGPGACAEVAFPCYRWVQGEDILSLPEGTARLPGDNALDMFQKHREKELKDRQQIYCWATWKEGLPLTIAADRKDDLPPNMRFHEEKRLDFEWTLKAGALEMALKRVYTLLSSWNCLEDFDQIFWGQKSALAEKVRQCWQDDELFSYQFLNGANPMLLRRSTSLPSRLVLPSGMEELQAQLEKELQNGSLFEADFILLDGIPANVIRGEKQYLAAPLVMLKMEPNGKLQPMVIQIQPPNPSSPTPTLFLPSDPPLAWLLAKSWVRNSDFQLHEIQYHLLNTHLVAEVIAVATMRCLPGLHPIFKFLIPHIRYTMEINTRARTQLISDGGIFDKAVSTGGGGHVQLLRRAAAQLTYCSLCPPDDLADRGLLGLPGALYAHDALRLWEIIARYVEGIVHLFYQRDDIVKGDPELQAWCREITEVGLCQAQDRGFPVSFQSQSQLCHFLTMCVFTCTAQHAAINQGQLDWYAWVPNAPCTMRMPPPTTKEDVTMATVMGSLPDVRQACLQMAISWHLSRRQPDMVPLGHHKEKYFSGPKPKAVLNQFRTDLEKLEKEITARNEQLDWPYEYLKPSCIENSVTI
#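 Purified human 12hLO (150 nM final) in 25 mM Hepes, 0.01% Triton X-100, pH 7.0 was preincubated 15 min at room temperature with compound. Then 40 uM arachidonic acid was added, 30 min. Hydroperoxide was read by Fe-XO absorbance ratio 573/405 nm.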
# Starred values were filed as active, the others as inactive; i = inactive; ? = inconclusive; . = no result given; [ ] = remark or other dose. Unless noted, calls come from the whole dose curve; as a rule, active = well fitted curve in the direction sought with a large enough effect; inconclusive = small, poorly fitted or top-dose-only effect, or another doubt; inactive = no such curve, though single readings can be large; an effect the other way counts as inactive or inconclusive. Unless noted, % is set by controls: 0 for no effect and ±100 for the full control effect.
SMILES,DT40 TDP1 CPT,HT1080 IDH1KD tx,HT1080-NT tox,TDP1 cell noCPT,IL1B secr inh,12-LOX inh
CCCC[C@@H]1CNCCN1CC1(c2ccccc2)CC1,12µM*,-2%,-13%,12µM*,?,16%
O=C(NCc1ccccn1)c1cn(-c2ccccc2)nc1-c1ccc(Cl)cc1,?,-6%,2%,26µM*,0,10%
CC(C)Oc1cccc(C(=O)NC(=S)Nc2ccccc2N2CCOCC2)c1,?,-5%,-1%,?,2,?
Cc1ccc(CS(=O)Cc2ccc(C(=O)NC3CCCC(C)C3C)o2)cc1 (configuration not stated),21µM*,-1%,-4%,?,-4,0%
Cc1ccc(CNC(=O)N2CCCN(S(C)(=O)=O)C(c3ccccc3)CC(=O)NCC2)cc1 (configuration not stated),.,.,.,.,.,24%
COc1cc(NC(=O)C2CCCN(c3ncnc4c3nc3n4CCCCC3)C2)cc(OC)c1OC (configuration not stated),?,-3%,-24%,?,11,2%
O=C(N/N=C(\c1ccccc1)c1ccccn1)c1cccc([N+](=O)[O-])c1,1.2µM*,?,?,1µM*,24,.
Cc1ccc(Cl)cc1N1CCN(C(=O)C2CCN(S(=O)(=O)c3cn(C)cn3)CC2)CC1,?,.,.,?,.,-25%
CCN(CC)c1nc2ccccc2nc1C(=O)Nc1cc(OC)c(OC)c(OC)c1,16µM*,.,.,13µM*,.,-4%
COc1ccc(Cl)cc1NC(=O)COc1ccccc1,.,.,.,.,.,-3%
CCN(C(=O)COC(=O)CCc1c[nH]c2ccccc12)c1c(N)n(Cc2ccccc2)c(=O)[nH]c1=O,8%,0%,4%,-5%,4,-26%
O=C1CC(SCc2nc3ccccc3[nH]2)C(=O)N1c1ccc(F)cc1 (configuration not stated),?,-1%,4%,18µM*,17,-18%
CCCCN(CC)C(=O)c1cn[nH]c1-c1ccc(Cl)cc1,.,.,.,.,.,19%
Cc1ccc(-c2cc(C(=O)N3CCC(C(N)=O)CC3)c3ccccc3n2)c(C)c1,.,.,.,.,.,-5%
CN1CCC(OC(c2ccccc2)c2ccc(Cl)cc2)C1 (configuration not stated),?,-16%,-30%,21µM*,.,-9%
C/C(=N/N=C(/C)c1ccc[nH]1)c1ccc[nH]1,.,.,.,.,.,-2%
O=C(NCC1CCCO1)c1cc2c(=O)[nH]c(-c3ccccc3)cn2n1 (configuration not stated),.,.,.,.,.,-3%
CC1(C)C=Cc2c(c3c(c4c(=O)c(-c5ccc(O)cc5)coc24)OC(C)(C)CC3)O1,18µM*,?,12%,26µM*,?,?
CCN(CCCNC(=O)c1cc(Nc2ccc(OC)cc2OC)nc2ccccc12)c1cccc(C)c1,21µM*,.,.,15µM*,.,?
Cc1ccccc1NS(=O)(=O)c1ccc2c3c(cccc13)C(=O)N2C,?,-24%,-14%,?,i,-24%
CSc1cccc(NC(=O)CN(c2ccc(C)cc2C)S(C)(=O)=O)c1,-10%,-25%,-4%,?,-3,33%
O=C(c1ccccc1)N1CCN(c2ncnc3sc4c(c23)CCC4)CC1,21µM*,-26%,-5%,23µM*,0,?
Cn1cc([N+](=O)[O-])c(C(=O)Nc2cc(Oc3ccccc3)cc([N+](=O)[O-])c2)n1,-9%,6.5µM*,18µM*,-24%,-15,-21%
COc1ccccc1-n1cc(C(=O)c2cc(C)ccc2O)cc(C#N)c1=O,.,.,.,.,.,-21%
O=C(Nc1ccc(C(F)(F)F)cc1)C1CCCCN1S(=O)(=O)c1ccccc1 (configuration not stated),9.2µM*,-2%,2%,29µM*,-24,?
SMILES,DT40 TDP1 CPT,HT1080 IDH1KD tx,HT1080-NT tox,TDP1 cell noCPT,IL1B secr inh,12-LOX inh
COc1ccc(C2N(S(=O)(=O)c3ccccc3)CCN2S(=O)(=O)c2ccc(C)cc2)cc1 (configuration not stated),16µM*,-3%,2%,14µM*,33,25%
Cc1nc(Nc2ccc(F)cc2)nc(Nc2ccc(F)cc2)c1[N+](=O)[O-],?,?,?,?,18,-11%
FC(F)(F)c1ccc(C(c2ccc(C(F)(F)F)cc2)N2CCNCC2)cc1,.,.,.,.,.,-2%
CCOc1ccc(C(=O)NCC(c2ccc(Cl)cc2)N2CCCCC2)cc1 (configuration not stated),7.3µM*,.,.,9.2µM*,.,9%
Cc1ccc(Cl)cc1N1CCN(C(c2cccnc2)c2nnnn2C2CCCCC2)CC1 (configuration not stated),?,-5%,12%,?,-53*,9%
CN1C(=O)Cc2ccccc2C1C(=O)NC1CCCC1 (configuration not stated),.,.,.,.,.,-5%
C=CCNC(=S)NNC(=O)CCc1ccccc1,.,.,.,.,.,11%
CCOc1ccc(-c2c(C)nn3c(C)c(C(=O)NCCc4ccc(Cl)cc4)cnc23)cc1OCC,15µM*,.,.,6.5µM*,.,-22%
O=C(NCc1c[nH]c2ncccc12)c1ccc(Cl)cc1,.,.,.,.,.,33%[176 µM]

# Compound activity deposited in PubChem by National Center for Advancing Translational Sciences (NCATS).
